Source: PubChem BioAssay (National Center for Advancing Translational Sciences (NCATS))
Shown are actives, neighbours in structure and some others; about 4.2% of the full set was active somewhere.
TCR activator = Activators of T cell receptors: qHTS campaign; primary human leukocytes, anti-CD3, IL-2 HTRF, 48 h; Potency, µM (top dose mostly 9.22 µM), without a hit: at the top dose activation of IL-2 secretion, usual class: activators; 330,000 tested, under 10 active; further: % of control where 0% means no effect
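Activity was scored as IL-2 release from primary human leukocytes given only a TCR signal (a-CD3 beads) plus compound for 48 hr. Detection used a two-antibody HTRF format read at 665nm.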
Sfp PPTase inh = qHTS Assay for Inhibitors of Bacillus subtilis Sfp phosphopantetheinyl transferase (PPTase); Biochemical Sfp PPTase activity, qHTS; 4'-phosphopantetheinyl transferase ffp (Bacillus subtilis), Q9F4F7; hit rate 3.5% among 310,000; Potency, µM, for the others: largest response in the series, negative = inhibition, actives largely listed as inhibitors;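 further: the enzyme is Sfp with the accession as filed and its product quenches rhodamine fluorescence; potency means the concentration at half of the fitted maximal effect; 0% = enzyme reaction without inhibitor and -100% = no enzyme wells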
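Compounds were incubated with enzyme (final 15 nM) for 15 min at room temperature before substrate addition started the reaction. Fluorescence at 525 nm excitation, 598 nm emission was recorded immediately and after 30 minutes.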
uPA generation = qHTS for Inhibitors of Cell Surface uPA Generation. cell surface uPA generation assay, qHTS. Potency, µM (doses to about 38.3 µM), inactives show at the top dose activity change, negative = inhibition, usual class: inhibitors. hit rate 0.31% among 330,000. AID 540303, 2011; active means well fitted inhibition curve with a large enough effect; inconclusive means small, poorly fitted or top-dose-only effect; inactive means no such curve, though single readings can be large or run the other way; tested in mouse RAW 264.7 cells; further: potency means the concentration at half of the fitted maximal effect; on the % scale 0 is the no-effect control and ±100 the full control effect; nearly all actives have a fitted effect of over 55% in size
ClpP mod = qHTS Assay for Activators of ClpP. ATP-dependent Clp protease proteolytic subunit (Bacillus subtilis (strain 168)), P80244. purified B. subtilis ClpP, FRET peptide cleavage, 20 min. Potency, µM (highest dose often 57.5 µM), inactives show at the highest dose activity change, negative = active. hit rate 1.9% among 340,000; active means well fitted falling curve with a large enough effect; inconclusive means small, poorly fitted or top-dose-only effect; inactive means no such curve, though single readings can be large or run the other way; further: potency means the concentration at half of the fitted maximal effect; the source files actives as falling curves though it sought activators and does not explain the sign; nearly all actives have a fitted effect of over 65% in size
Target sequence (P80244 whole entry, looked up): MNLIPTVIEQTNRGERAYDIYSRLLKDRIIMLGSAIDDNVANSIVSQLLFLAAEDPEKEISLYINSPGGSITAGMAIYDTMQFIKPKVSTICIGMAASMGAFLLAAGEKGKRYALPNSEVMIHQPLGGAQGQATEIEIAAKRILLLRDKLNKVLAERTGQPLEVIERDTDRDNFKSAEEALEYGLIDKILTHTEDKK
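ClpP 10 microg/mL final, pH 8 Tris/KCl buffer with BSA, glycerol, Tween-20; compound pinned in; FRET-FV substrate; RT 20 min; Ex320/Em430; ΔFRET vs ADEP 5.8 microM, DMSO, no enzyme.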
An asterisk follows results filed as active; [ ] = dose if it differs, or a comment. Unless noted, the call rests on the fitted dose curve; in most records, active means well fitted curve in the direction sought with a large enough effect; inconclusive means small, poorly fitted or top-dose-only effect, or another doubt; inactive means no such curve, though single readings can be large; an effect the other way counts as inactive or inconclusive.

How did Cc1cc(Br)ccc1NC(=O)CN(C)C(=O)C1CCN(c2ncnc3sc(C)c(C)c23)CC1 do in these assays?
TCR activator: 7%; uPA generation: inconclusive; ClpP mod: -3%

Results for Cn1c(=O)c2c(nc(N/N=C/c3c(O)n(C4CCCCC4)c(=S)[nH]c3=O)n2C)n(C)c1=O ?
TCR activator: -4%; Sfp PPTase inh: 71µM*; uPA generation: -3%; ClpP mod: -1%

What do the screens show for `OCCNc1c2c(nc3ccccc13)CCCC2`?
TCR activator: -8%; Sfp PPTase inh: 12%; uPA generation: 2%; ClpP mod: 1%

Results for Cc1ccccc1CN1CCN(c2ccc(Cl)cc2)CC1 ?
TCR activator: 10%[46.1 µM]; Sfp PPTase inh: 50µM*; uPA generation: -4%

How did O=C1Nc2cc(Cl)c(Cl)cc2N2CCNC[C@H]12 do in these assays?
Sfp PPTase inh: -22%

Results for Cc1ccc(S(=O)(=O)Oc2ccccc2C=C2C(=O)N(C)C(=O)N(C)C2=O)cc1 ?
TCR activator: 3%; Sfp PPTase inh: 79µM*; uPA generation: -1%; ClpP mod: -4%

Results for NC(=O)CSP(=O)(c1ccccc1)c1ccccc1 ?
TCR activator: 1%; Sfp PPTase inh: 16µM*; ClpP mod: 0%

What do the screens show for `Cc1cc(S(=O)(=O)NCC(C)C)ccc1OCC(=O)N1CCN(Cc2ccccc2)CC1`?
TCR activator: -11%; Sfp PPTase inh: -15%; uPA generation: -7%; ClpP mod: 16µM*

What do the screens show for `Cc1ncc(CN2CC=C(c3ccccc3)CC2)c(N)n1`?
Sfp PPTase inh: -18%

What do the screens show for `COC(=O)NC/C=C\c1nc(CC/C=C\C(=O)O[C@H]2C[C@H]3CC(=O)O[C@@H](/C=C\CC(C)C)C[C@@H]4CC[C@H](C)[C@H](C[C@@H](OC)C[C@H](C2)O3)O4)co1`?
Sfp PPTase inh: 6%

Results for O=[N+]([O-])c1cccc(CN2CCN(Cc3ccc(Cl)cc3)CC2)c1 ?
TCR activator: -2%; Sfp PPTase inh: inconclusive; uPA generation: -6%

How did COC(=O)COc1cc(Cl)c(Cl)cc1Cl do in these assays?
Sfp PPTase inh: -2%

Results for O=C(c1ccc2c(c1)N(Cc1ccccc1)CCS2)N1CCC2(CC1)OCCO2 ?
TCR activator: -13%; Sfp PPTase inh: -2%; uPA generation: 2%; ClpP mod: 4%

Results for Cc1cc(N(CCCl)CCCl)ccc1C=NNC(=O)Cc1cc(=O)oc2cc(O)ccc12 ?
TCR activator: 13%; uPA generation: -14%; ClpP mod: 28µM*

What do the screens show for `COCCOC(=O)c1c(N)n(Cc2ccc(OC)cc2)c2nc3ccccc3nc12`?
TCR activator: -13%; Sfp PPTase inh: -2%; uPA generation: 9%; ClpP mod: 25%

How did COc1ccc(/C=C2\C(=O)NC(=S)N(C)C2=O)cc1C do in these assays?
TCR activator: -11%; Sfp PPTase inh: 18µM*; uPA generation: -3%

What do the screens show for `CC(C)c1oc(=O)cc2c1[C@@H](O)[C@H]1OC(=O)[C@@]3(C)CC[C@@H](O)[C@@]2(C)C13` (stereo partly specified)?
TCR activator: -3%; Sfp PPTase inh: 3%; uPA generation: inconclusive; ClpP mod: 1%

How did COc1ccc(CN2C(=O)NC(=O)/C(=C\c3cccc(OC)c3OC)C2=O)cc1 do in these assays?
TCR activator: -7%; Sfp PPTase inh: 79µM*; uPA generation: 3%

Results for Cc1ccc(N2C(=O)NC(=O)/C(=C\C=C\c3ccco3)C2=O)cc1 ?
TCR activator: 0%; Sfp PPTase inh: inconclusive; uPA generation: 7.9µM*; ClpP mod: 0%

Results for CC[C@@H](CO)NC(=O)[C@@H]1C=C2c3cccc4[nH]cc(c34)C[C@H]2N(C)C1 ?
TCR activator: -6%; Sfp PPTase inh: 45µM*; uPA generation: 2%; ClpP mod: 4%

What do the screens show for `Cc1cc(/C=C2/C(=O)NC(=O)N(c3ccccc3)C2=O)c(C)n1-c1ccc(F)cc1`?
TCR activator: -15%; uPA generation: 6%; ClpP mod: 4%

Results for CCOc1ccccc1-n1c(O)c(C=Nc2c(C)n(C)n(-c3ccccc3)c2=O)c(=O)[nH]c1=O ?
TCR activator: 0%; Sfp PPTase inh: -6%; uPA generation: 7%; ClpP mod: -2%

What do the screens show for `O=[N+]([O-])c1ccc(Cl)c(S(=O)(=O)Nc2cccc(-c3ccc(N4CCCC4)nn3)c2)c1`?
TCR activator: -2%; uPA generation: inconclusive; ClpP mod: 1%

Results for COc1ccc(NC2=NCC(C)S2)cc1 (stereo unspecified) ?
TCR activator: 2%; Sfp PPTase inh: 14%; uPA generation: -5%

How did CN1CCCC2(CCN(C(=O)Oc3ccccc3)CC2)C1 do in these assays?
Sfp PPTase inh: 5%

What do the screens show for `Cc1cc(C)c(C(=O)CN2CCOCC2)c(C)c1`?
TCR activator: -5%; Sfp PPTase inh: 3%; uPA generation: -13%; ClpP mod: 32µM*

How did Cc1ccc(NC(=O)c2ccc(S(=O)(=O)N(C)c3ccccc3)cc2)cc1S(=O)(=O)N1CCOCC1 do in these assays?
TCR activator: -5%; uPA generation: inconclusive; ClpP mod: -10%

What do the screens show for `CCCCn1c(O)c(C(CC)=Nc2ccc(C(=O)O)cc2)c(=O)[nH]c1=O`?
TCR activator: 1%[46.1 µM]; Sfp PPTase inh: -5%; uPA generation: 6%; ClpP mod: 2.5µM*

What do the screens show for `COc1cc(/C=C2\C(=O)NC(=O)N(c3ccccc3)C2=O)c([N+](=O)[O-])cc1OC`?
TCR activator: 5%; Sfp PPTase inh: 40µM*; uPA generation: -6%; ClpP mod: -5%

Results for CCCCNC(=O)c1c(N)n(CCCOC)c2nc3ccccc3nc12 ?
TCR activator: 1%; Sfp PPTase inh: -21%; ClpP mod: 25µM*

What do the screens show for `Cc1ccccc1N1C(=O)NC(=O)/C(=C\c2cnn(-c3ccccc3)c2)C1=O`?
TCR activator: 2%[46.1 µM]; Sfp PPTase inh: 25µM*; uPA generation: 1%; ClpP mod: 0%

What do the screens show for `NCCc1c[nH]c2ccc(O)cc12`?
Sfp PPTase inh: 27%

What do the screens show for `CC(=O)OCC(N)C(=O)c1ccccc1` (stereo unspecified)?
Sfp PPTase inh: -11%

What do the screens show for `ClCCN(CCCl)c1ccc(C=Nc2ccc(/C=C/c3ccncc3)cc2)cc1`?
ClpP mod: -16%

How did CN(CCc1ccccn1)Cc1ccc(Cl)cc1 do in these assays?
TCR activator: 2%; Sfp PPTase inh: inconclusive; ClpP mod: 0%

Results for CC1=C(C(=O)O)N2C(=O)[C@@H](NC(=O)CCCC(=O)O)[C@H]2SC1 ?
TCR activator: -9%; Sfp PPTase inh: 5µM*; uPA generation: 6%; ClpP mod: 2%

What do the screens show for `O=c1[nH]c(=O)n(Cc2ccco2)c(O)c1C=NCc1cccs1`?
Sfp PPTase inh: 50µM*; uPA generation: -1%; ClpP mod: -2%

What do the screens show for `O=C1NC(=O)N(Cc2ccccc2)C(=O)/C1=C/c1cnc(-c2ccccc2)nc1`?
TCR activator: -2%; Sfp PPTase inh: 56µM*; uPA generation: 3%
